The results in this text go back to PubChem BioAssay (NCATS).

Records with an inconclusive call do not appear. Values without a mark were called inactive. Calls follow the shape of the dose curve; as a rule, active = well fitted cell-killing curve with a large enough effect; inconclusive = small, poorly fitted or top-dose-only effect, or effect the other way; inactive = flat fitted curve, though single readings scatter. Where a SMILES comes first, the peptide text is derived from it. Bridges are numbered along the chain shown (N, C = ends). [ ]: non-standard residue; d: D form. hArg = N=C(N)NCCCC[C@H](N)C(=O)O; Mpa = O=C(O)CCS
% is scaled to controls: 0 for no effect and ±100 for the full control effect.

For this test, the system named is SKOV3. In words: Primary qHTS to identify gynecologic anti-cancer compounds using libraries of approved drugs and bioactive compounds (AID 1345084). Also: nearly all actives have a fitted effect of over 55% in size. As to conditions: Gynecologic cancer cell panel viability, ATPlite luminescence, 48 h; series mostly up to 57.5 µM; activity change, negative = cytotoxicity: at the top concentration. The method, boiled down:
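Cells, 1,000 per well, plated 16 h, then exposed 48 h at 37 C to compounds. Viability by ATPlite luminescence after 15 min at room temperature.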
Background: Quantitative high-throughput screening tests each substance at several concentrations.
Turning to `CN1C[C@@H]2C[C@H]1CN2c1cc2c(cc1F)c(=O)c(C(=O)O)cn2C1CC1`, the “activity change, negative = cytotoxicity” value was 23.1% [at 25.3 µM].
In the case of `CCOc1ccc(C(=O)OCCN(CC)CC)cc1`, the “activity change, negative = cytotoxicity” value is -12.2%.
In the case of `CCOc1cc(NC(C)=O)ccc1C(=O)OC`, the “activity change, negative = cytotoxicity” value was -0.683%.
With `COc1nccnc1NS(=O)(=O)c1ccc(N)cc1`, the “activity change, negative = cytotoxicity” value was -9.21%.
Under `CCCCCC(C)N` (configuration not stated) stands -2.52%; under `CCCNC(C)C(=O)Nc1c(C)csc1C(=O)OC` (configuration not stated), 7.46%.
Next, `CC(=O)N(CC(O)CN(C(C)=O)c1c(I)c(C(=O)NCC(O)CO)c(I)c(C(=O)NCC(O)CO)c1I)c1c(I)c(C(=O)NCC(O)CO)c(I)c(C(=O)NCC(O)CO)c1I` (configuration not stated): 22.4%; `CN/C(=C\[N+](=O)[O-])NCCSCc1csc(CN(C)C)n1`: 12.4%; `CCc1nnc(NS(=O)(=O)c2ccc(N)cc2)s1`: 18.7%.
Take `O=C(NCC(O)CO)c1c(I)c(C(=O)NCC(O)CO)c(I)c(N(CCO)C(=O)CO)c1I` (configuration not stated): the “activity change, negative = cytotoxicity” value is 6.41%.
`O=C(O)c1ccc(OCCCOc2ccc(C(=O)O)cc2)cc1`: the “activity change, negative = cytotoxicity” value was -6.91%.
Under `O=C(Cn1ccnc1[N+](=O)[O-])NCCO` stands 2.56%.
Consider `COCC(=O)Nc1c(I)c(C(=O)NCC(O)CO)c(I)c(C(=O)N(C)CC(O)CO)c1I` (configuration not stated), for which the “activity change, negative = cytotoxicity” value is 0.231%.
For the compound `NC(=O)[C@@H]1CSSCCC(=O)N[C@@H](CCCCN=C(N)N)C(=O)NCC(=O)N[C@@H](CC(=O)O)C(=O)N[C@@H](Cc2c[nH]c3ccccc23)C(=O)N2CCC[C@H]2C(=O)N1` ([Mpa][hArg]GDWPC-NH2; disulfide 1-7), the “activity change, negative = cytotoxicity” value was 1.7%.
For `O=c1[nH]c(=O)c2ccccc2o1`, the “activity change, negative = cytotoxicity” value is -17%.
As to `NNC(=O)CP(=O)(c1ccccc1)c1ccccc1`, the “activity change, negative = cytotoxicity” value is -8.02%.
Next, `COc1ccccc1Oc1c(NS(=O)(=O)c2ccc(C(C)(C)C)cc2)nc(-c2ncccn2)nc1OCCO`: 8.46%.
